# Measurements: PubChem BioAssay (NCATS)
# Results filed as inconclusive are left out. Active and inactive are the calls of the source. Calls come from the whole dose curve; as a rule, active = well fitted cell-killing curve with a large enough effect; inconclusive = small, poorly fitted or top-dose-only effect; inactive = flat fitted curve, though single readings scatter.
# Experiment: qHTS of pediatric cancer cell lines to identify multiple opportunities for drug repurposing: Primary screen for Rh18 cells (AID 1347102); note: nearly all actives have a fitted effect of over 65% in size
# Settings: Rh18 rhabdomyosarcoma viability, CellTiter-Glo luminescence, 48 h; series mostly up to 46 µM; activity change, negative = cytotoxic: at the top concentration
# Text: Drug repurposing or repositioning has been offered as a strategy for drug development in oncology programs. This approach has special potential for childhood cancers and other rare or orphan diseases, where the expected return on new drug development has been a disincentive to pharmaceuticals.
# In this project we exploit the poly-pharmacology of drugs to discover new indications via phenotypic screening of a panel of 19 well-characterized cell lines derived from solid tumors seen in children and adolescents. The goal is to identify approved drugs with previously unrecognized anticancer properties that has the potential to reveal new mechanisms and biological processes involved in carcinogenesis or drug resistance. We employed a titration-based paradigm (quantitative high-throughput screening or qHTS), where all compounds were tested at multiple concentrations for their effect on cell viability. Concentration-response curves (CRCs) were derived directly from the primary screen, and both potency and efficacy values were used to identify compounds with robust bioactivity profiles. We screened the NIH Chemical Genomics Center (NCGC) Pharmaceutical Collection (NPC) and Mechanism Interrogation Plate (MIPE) small molecule collections of approved and investigational compounds against these cell lines; and measured metabolically active cells after 48 hours of compound treatment as a proxy for cell viability.
# Assay Submitter: Nathalia J. Martinez, National Center for Advancing Translational Sciences, National Institutes of Health, Rockville, MD, USA; email: natalia.martinez@nih.gov
# [1] Shen, M et al. Quantitative high-throughput phenotypic screening of pediatric cancer cell lines identifies multiple opportunities for drug repurposing. Oncotarget 2017 Dec 19;9(4):4758-4772. PMID 29435139.
# The cells were obtained from University of North Carolina (UNC), Pediatric Preclinical Testing Program (PPT), and Coriell Institute (CI).
# qHTS cell viability assay:
# Cells were assayed in growth media at a density of 500-1,000 cells/well. Five microliters of cells were dispensed into 1,536-well, white, solid-bottom, TC-treated plates (Greiner Bio One) using a multidrop dispenser and incubated at 37 degrees C, 5% CO2, under a humidified atmosphere for 5 hours. Twenty-three nanoliters of compounds and controls (neutral control DMSO or positive control bortezomib at final concentration of 2.3 µM) were subsequently transferred by Kalypsys pintool. For primary screens, the MIPE collection was tested at 11-point dilutions (final concentrations range from 0.78 nM to 46 µM) and the NPC collection at 8-point dilutions (final concentrations range from 0.59 nM to 46 µM). Compounds tested in follow-up screens were assayed at 11-point dilutions. Cells were incubated for 48 hours, followed by addition of 3 µL of CellTiter-Glo (Promega). After a 15 min incubation at room temperature, samples were analyzed for luminescence intensity using a ViewLux High-throughput CCD imager equipped with clear filters.
# % is set by controls: 0 for no effect and ±100 for the full control effect; potency is the fitted concentration of half-maximal effect.
Compound,"activity change, negative = cytotoxic",Potency
C[C@H](NC(=O)Cc1cc(F)cc(F)c1)C(=O)N[C@H](C(=O)OC(C)(C)C)c1ccccc1,-17.2% (inactive),–
COC(=O)[C@H](CCCN=C(N)N)NS(=O)(=O)c1ccc(C)cc1,14.8% (inactive),–
C[N+]1(C)[C@@H]2C[C@@H](OC(=O)C(O)(c3cccs3)c3cccs3)C[C@H]1[C@@H]1O[C@@H]12,17.5% (inactive),–
COc1ccnc2[nH]cc(C(=O)C(=O)N3CCN(C(=O)c4ccccc4)C[C@@H]3C)c12,22% (inactive),–
CC(C)N1[N]C(=C2C=c3cc(O)ccc3=N2)c2c(N)ncnc21,–,5.9 µM (active)
C=CC(=O)Nc1ccc2ncnc(Nc3ccc(OCc4cccc(F)c4)c(Cl)c3)c2c1,–,7.43 µM (active)
C[C@@H](Cc1cc2c(c(C(N)=O)c1)N(CCCO)CC2)NCCOc1ccccc1OCC(F)(F)F,-6.66% (inactive),–
COc1cc(C(=O)NC2CCN(C)CC2)ccc1Nc1ncc2c(n1)N(C1CCCC1)CCC(=O)N2C(C)C,–,18.7 µM (active)
O=S(=O)(O)CCSSCCS(=O)(=O)O,16.8% (inactive),–
C=C[C@@H]1CN2CCC1C[C@H]2[C@H](O)c1ccnc2ccc(OC)cc12 (stereo not given in full),0.153% (inactive),–
CC(=O)O[C@@]12CO[C@H]1C[C@H](O)[C@@]1(C)C(=O)[C@H](O)C3=C(C)[C@@H](OC(=O)C(O)[C@@H](NC(=O)OC(C)(C)C)c4ccccc4)C[C@@](O)([C@@H](OC(=O)c4ccccc4)[C@@H]21)C3(C)C (stereo not given in full),-26.6% (inactive),–
CC(O)(C#Cc1ccc2c(c1)N(c1nc(N)ncc1Cl)CC2)c1nccs1 (stereo not given),1.97% (inactive),–
c1cc(CN2CCCNCCNCCCNCC2)ccc1CN1CCCNCCNCCCNCC1,17.9% (inactive),–
CC(=O)O[C@H]1C[C@@H]2CC[C@H]3[C@H]4C[C@H]([N+]5(C)CCCCC5)[C@@H](OC(C)=O)[C@@]4(C)CC[C@@H]3[C@@]2(C)C[C@H]1N1CCCCC1,15.3% (inactive),–
C#CCC(Cc1cnc2nc(N)nc(N)c2n1)c1ccc(C(=O)N[C@@H](CCC(=O)O)C(=O)O)cc1 (stereo not given in full),20% (inactive),–
FC(F)(F)c1ccc(Nc2nc3ccc(Oc4ccnc(-c5ncc(C(F)(F)F)[nH]5)c4)cc3[nH]2)cc1,3.15% (inactive),–
CC(=O)OC[C@@H]1O[C@@H](n2ccc(=O)[nH]c2=O)[C@H](OC(C)=O)[C@H]1OC(C)=O,2.38% (inactive),–
CN(C)CC[C@H](c1ccc(Cl)cc1)c1ccccn1,-1.34% (inactive),–
N#Cc1cc(NC(=O)Nc2nnc(-c3ccncc3)s2)ccc1-c1cn[nH]c1,20.1% (inactive),–
O=C(Nc1ccc(Oc2ccnc3[nH]ccc23)c(F)c1)c1cccn(-c2ccc(F)cc2)c1=O,8.76% (inactive),–

Compound,"activity change, negative = cytotoxic",Potency
Nc1nc(=O)n([C@H]2CSC(CO)O2)cc1F (stereo not given in full),8.44% (inactive),–
COc1ccc2cc([S+]([O-])Cc3ncc(C)c(OC)c3C)nc2c1,-19.6% (inactive),–
Cc1cncc2cccc(S(=O)(=O)N3CCCN(C(=O)CN)C[C@@H]3C)c12,-22.9% (inactive),–
N#CC(=C(O)c1ccc(Cl)cc1Cl)c1nc2cc(Cl)ccc2c(=O)[nH]1,1.86% (inactive),–
C[C@]12CCC(=O)C=C1[C@@H]1CC1[C@H]1[C@H]3[C@@H]4C[C@H]4[C@@]4(CCC(=O)O4)[C@@]3(C)CC[C@H]12 (stereo not given in full),-8.66% (inactive),–
C[C@@]12C[C@@]3(O)O[C@@H](O1)[C@]1(COC(=O)c4ccccc4)[C@@H]3C[C@@]12O[C@@H]1O[C@H](CO)[C@@H](O)[C@H](O)[C@@H]1O,5.24% (inactive),–
CC(=O)OCC(=O)[C@@]1(O)CC[C@H]2[C@@H]3CCC4=CC(=O)CC[C@]4(C)[C@@H]3C(=O)C[C@@]21C,1.03% (inactive),–
Cn1cc(-c2ccc3ncc(Cc4ccc5ncccc5c4)n3n2)cn1,4.65% (inactive),–
C=C(C)[C@@H]1CC[C@]2(C(=O)O)CC[C@]3(C)[C@H](CC[C@@H]4[C@@]5(C)CC[C@H](O)C(C)(C)[C@@H]5CC[C@]43C)[C@@H]12,-1.88% (inactive),–
CCCCCCCN(CC)CCCC(O)c1ccc(NS(C)(=O)=O)cc1 (stereo not given),1.58% (inactive),–
CC(C)(O)Cn1c(NC(=O)c2ccc(-c3cn[nH]c3)s2)nc2cc(CN3CCOCC3)ccc21,–,1.87 µM (active)
CCCNS(=O)(=O)Nc1ncnc(OCCOc2ncc(Br)cn2)c1-c1ccc(Br)cc1,2.73% (inactive),–
CCOC(=O)[C@H](CCc1ccccc1)N[C@@H](C)C(=O)N1[C@@H](C(=O)O)C[C@H]2CCC[C@@H]21,–,16.6 µM (active)
CC(C)(C)[C@H](NC(=O)c1ccc(N)c(Cl)c1)C(=O)N1CCC[C@@H]1C(=O)N[C@H](C#N)CC(=O)O,0.535% [at 4.84 µM] (inactive),–
COc1cccc2c1C(=O)c1c(O)c3c(c(O)c1C2=O)C[C@@](O)(C(=O)CO)C[C@@H]3O[C@H]1C[C@H](N)[C@H](OC2CCCCO2)[C@H](C)O1 (stereo not given in full),19.6% (inactive),–
C[N+](C)([O-])CCNc1ccc(NCC[N+](C)(C)[O-])c2c1C(=O)c1c(O)ccc(O)c1C2=O,10.4% (inactive),–
NC[C@H]1O[C@H](O[C@H]2[C@@H](O)[C@@H](O[C@H]3O[C@H](CO)[C@@H](O)[C@H](N)[C@@H]3O)[C@H](N)C[C@@H]2N)[C@H](N)C[C@H]1O,24.6% (inactive),–
CC(C=CC=C(C)C=CC1=C(C)CCCC1(C)C)=CC=CC=C(C)C=CC=C(C)C=CC1=C(C)CCCC1(C)C,-17.2% (inactive),–
Oc1cc(-c2nc(-c3ccccc3)[nH]c2-c2ccncc2)ccc1Cl,–,13.2 µM (active)
O=C(Nc1cccc(Nc2ncc(Br)c(NCCc3cnc[nH]3)n2)c1)N1CCCC1,–,9.35 µM (active)
